Seven compounds from PubChem BioAssay (Tox21) can be followed below.

Where “and” joins values, the source holds several entries; their conditions need not be identical. Identical values can stand only once. Results filed as inconclusive are left out. A structure can be active in one record and inactive in another. Calls of active or inactive are those of the source. Unless noted, calls follow the shape of the full dose curve.

Experiment [1] is described as follows: Nuclear factor erythroid 2-related factor 2/antioxidant responsive element (Nrf2/ARE) small molecule agonists: qHTS cell viability counter screen in human keratinocytes (AID 1919968; active = well fitted curve in the direction sought with a large enough effect in the repeat runs; an effect the other way counts as inactive or inconclusive; also: nearly all actives have a fitted effect of over 55% in size; also: potency is read from the fitted curve at half-maximal effect). A digest of the protocol: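 In human HaCaT keratinocytes stably expressing an ARE-driven luciferase, compound exposure lasted 23 h at 37 C under 5% CO2. Viable cells are quantified with a protease-based fluorogenic reagent (CellTiter-Fluor) read 1 h after addition.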
For orientation: Quantitative high-throughput screening tests each substance at several concentrations.

A short description of experiment [2]: Nuclear factor erythroid 2-related factor 2/antioxidant responsive element (Nrf2/ARE) small molecule agonists: luciferase reporter gene qHTS assay in human keratinocytes (AID 1919969). Also: nearly all actives have a fitted effect of over 35% in size. Also: potency is read from the fitted curve at half-maximal effect. In general terms: A reporter such as luciferase makes a cellular process visible.
The target in experiment [3] is Gonadotropin-releasing hormone receptor (Homo sapiens) (UniProt P30968). In words: Human gonadotropin-releasing hormone receptor (GnRHR) small molecule agonists, calcium flux assay in GnRHR-HEK293 cells (AID 1920063). Also: nearly all actives have a fitted effect of over 35% in size. In a few lines:
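Intracellular calcium rise is the read-out: engineered human GnRHR HEK293 cells, dye-loaded, are exposed to DMSO-dissolved compounds and fluorescence at Ex/Em 480/540 is tracked for 3 min.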
For orientation: Calcium flux is commonly read through the fluorescence of an indicator in the cells.

In experiment [4] the target is KiSS-1 receptor (Homo sapiens) (UniProt Q969F8). Kind of experiment: Human kisspeptin (KISS1R) small molecule agonists, calcium flux assay in KISS1R-HEK293 cells (AID 1920064; active = well fitted curve in the direction sought with a large enough effect in the repeat runs; an effect the other way counts as inactive or inconclusive). A digest of the protocol: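 Concentration-response testing used 15 concentrations in triplicate on human KISS1R-expressing HEK293 cells. Calcium-dependent fluorescence (Ex/Em 480/540) was followed kinetically for 3 min after compound transfer.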
KiSS-1 receptor (Homo sapiens), sequence (Q969F8 whole entry, looked up): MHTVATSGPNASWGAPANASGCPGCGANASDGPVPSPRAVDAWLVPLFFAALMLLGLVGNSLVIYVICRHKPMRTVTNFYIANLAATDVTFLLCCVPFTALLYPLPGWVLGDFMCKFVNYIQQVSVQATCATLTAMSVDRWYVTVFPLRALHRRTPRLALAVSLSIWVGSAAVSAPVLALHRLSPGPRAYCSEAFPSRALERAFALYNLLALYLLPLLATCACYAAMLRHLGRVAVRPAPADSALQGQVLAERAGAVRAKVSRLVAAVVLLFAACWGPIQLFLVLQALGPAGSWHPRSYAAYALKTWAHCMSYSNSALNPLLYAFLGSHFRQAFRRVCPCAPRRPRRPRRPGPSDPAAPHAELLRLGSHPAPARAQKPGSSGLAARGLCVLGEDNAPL

Experiment [5] can be described thus: G protein-coupled receptor (GPCR) small molecule agonists, calcium flux assay: HEK293 wild type cell line counter screen (AID 1920065). A digest of the protocol: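 Fluorescence intensity signals activation. After overnight (18 h) culture and a 1 h calcium dye load at 37 C, compounds are added by pin tool and the plate read at 480/540 nm for 3 min in 1 s steps.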

Experiment [6] can be described thus: p53 small molecule agonists, cell-based qHTS assay with human liver microsomes: qHTS cell viability counter screen (AID 1963579). Also: nearly all actives have a fitted effect of over 45% in size. Also: potency is read from the fitted curve at half-maximal effect. In a few lines: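 Metabolic activation used human liver microsomes and NADPH, both 0.5 mg/mL final, over 16 hours at 37 C on p53RE-bla cells (4,000/well). Cytotoxicity measured by CellTiter-Glo luminescence, 30 min at room temperature.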

Experiment [7] in a line: p53 small molecule agonists, cell-based qHTS assay with rat liver microsomes: qHTS cell viability counter screen (AID 1963580). Also: nearly all actives have a fitted effect of over 45% in size. Also: potency is read from the fitted curve at half-maximal effect. In a few lines:
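After the beta-lactamase ratio was read, CellTiter-Glo was added to the same wells and luminescence measured at 30 min; cells had been treated 16 h at 37 C with compounds, rat liver microsomes and NADPH (0.5 mg/mL final each).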

A short description of experiment [8]: p53 small molecule agonists, cell-based qHTS assay: qHTS cell viability counter screen (AID 1963581). Also: nearly all actives have a fitted effect of over 45% in size. In a few lines: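 Luminescence from CellTiter-Glo, reflecting ATP content, serves as the cytotoxicity measure; it is taken after the 2 h reporter substrate step in HCT-116 p53RE-bla cells dosed for 16 h at 37 C.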
For experiment [9], the target named is 5-hydroxytryptamine receptor 2A (Homo sapiens) (UniProt P28223). In words: 5-hydroxytryptamine receptor 2A (HTR2A) small molecule antagonists, cell-based qHTS assay (AID 1963586). Also: nearly all actives have a fitted effect of over 45% in size. In a few lines:
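CHO cells stably expressing human HTR2A were plated for 18 h at 37 C, then loaded with calcium dye for 1 h. Compounds were preincubated 5 min at room temperature before DOI (4 nM solution) was added. Kinetic fluorescence was read for 3 min.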

The target is the same in experiment [10]. Kind of experiment: 5-hydroxytryptamine receptor 2A (HTR2A) small molecule agonists, cell-based qHTS assay (AID 1963587). Also: nearly all actives have a fitted effect of over 30% in size. A digest of the protocol:
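CHO cells stably expressing human HTR2A, plated 18 h, loaded with calcium dye 1 h at 37 C. Agonist mode: compounds added and intracellular calcium fluorescence recorded kinetically for 2 min at 1 sec intervals.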

Experiment [11] addresses Muscarinic acetylcholine receptor M1 (Homo sapiens) (UniProt P11229). In words: Cholinergic receptor muscarinic 1 (CHRM1) small molecule antagonists, cell-based qHTS assay (AID 1963588). Also: nearly all actives have a fitted effect of over 40% in size. A digest of the protocol:
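Compounds were tested at 15 concentrations in three independent runs. Dye-loaded CHRM1-CHO cells were exposed 5 min at room temperature before stimulation by acetylcholine added at 50nM. Intracellular calcium was read kinetically on FDSS for 3 min.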

For experiment [12] the target is unchanged. Kind of experiment: Cholinergic receptor muscarinic 1 (CHRM1) small molecule agonists, cell-based qHTS assay (AID 1963589). Also: nearly all actives have a fitted effect of over 35% in size. A digest of the protocol:
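Fluorescent calcium dye reports M1 activation in stably transfected CHO cells. Compounds, 15 concentrations, added after 1 h dye loading at 37 C; kinetic reading at 1 sec intervals.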

Experiment [13] can be described thus: cAMP Responsive Elements (CRE) small molecule agonists, cell-based qHTS assay (AID 1963590). A digest of the protocol: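 Compound exposure lasted 3 h at 37 C/5% CO2 in CRE-bla HEK 293T cells grown in assay medium with 10% dialyzed FBS and 25 mM HEPES. Reporter signal came from LiveBLAzer B/G FRET substrate, 2 h, room temperature.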
Experiment [14] can be described thus: cAMP Responsive Elements (CRE) small molecule antagonists, cell-based qHTS assay (AID 1963591; active = well fitted inhibition curve with a large enough effect in the signal ratio in the repeat runs, not every such curve was filed as active; the % refers to the signal ratio). A digest of the protocol:
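Stimulation used NKH477 at a final 0.25 uM for 3 h in compound-treated CRE-bla HEK293T cells, seeded 18 h beforehand. Reporter activity was measured with LiveBLAzer B/G FRET substrate after 2 h at room temperature.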

Experiment [15] deals with Beta-2 adrenergic receptor (Homo sapiens) (UniProt P07550). In words: Adrenergic beta2 receptor (ADRB2) small molecule antagonists, cell-based qHTS assay (AID 1963592). Also: series mostly up to about 92 µM; nearly all actives have a fitted effect of over 50% in size. A digest of the protocol: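 Assay format: CHO-ADRB2 cells, 18-20hr seeding at 37C/5% CO2, then compound plus 1nM isoproterenol agonist mix for 0.5hr RT. Homogeneous time-resolved fluorescence cAMP detection after 1hr, expressed as 665/615 nm ratio.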
Beta-2 adrenergic receptor (Homo sapiens), sequence (P07550 whole entry, looked up): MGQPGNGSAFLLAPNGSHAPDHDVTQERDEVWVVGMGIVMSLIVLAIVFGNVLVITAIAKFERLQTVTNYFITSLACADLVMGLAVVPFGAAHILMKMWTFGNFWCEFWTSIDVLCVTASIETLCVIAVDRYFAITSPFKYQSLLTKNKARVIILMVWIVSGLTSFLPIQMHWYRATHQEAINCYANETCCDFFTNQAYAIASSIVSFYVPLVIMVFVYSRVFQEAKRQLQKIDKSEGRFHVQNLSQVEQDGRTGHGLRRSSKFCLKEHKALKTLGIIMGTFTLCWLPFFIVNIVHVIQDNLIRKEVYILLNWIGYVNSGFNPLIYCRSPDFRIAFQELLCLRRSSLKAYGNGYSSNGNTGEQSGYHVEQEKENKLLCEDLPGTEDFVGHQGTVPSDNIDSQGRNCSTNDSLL

Experiment [16] has the same target. In words: Adrenergic beta2 receptor (ADRB2) small molecule agonists, cell-based qHTS assay (AID 1963593).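 Also: CHO cells stably overexpressing human ADRB2.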 In a few lines:
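CHO cells stably over-expressing ADRB2 were plated overnight at 37C, then dosed with compounds plus a stimulation mix containing 100uM IBMX and 25uM Ro-20-1724 for 0.5hr at room temperature. cAMP was measured by HTRF competition, 1hr.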

In experiment [17] the target is D(2) dopamine receptor (Homo sapiens) (UniProt P14416). Kind of experiment: Dopamine D2 receptor (DRD2) small molecule agonists, cell-based qHTS assay (AID 1963594). Also: nearly all actives have a fitted effect of over 35% in size. In a few lines:
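HEK293 cells stably expressing human DRD2, pre-treated with PDE inhibitor Ro20-1724 (0.1 mM final) and compound 10 min at room temperature, then stimulated with NKH477 (200nM […]) for 30 min. cAMP read by HTRF (665/620 nm).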

The target is the same in experiment [18]. Kind of experiment: Dopamine D2 receptor (DRD2) small molecule antagonists, cell-based qHTS assay (AID 1963595; active = well fitted inhibition curve with a large enough effect in the signal ratio in the repeat runs, with a control signal flat; the % refers to the signal ratio). A digest of the protocol: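 Antagonist mode in DRD2-HEK293 cells: after compound addition with 0.1 mM Ro20-1724, cells received quinpirole (12 nM) and NKH477 (200 nM) for 30 min at room temperature; HTRF cAMP read after 1 h detection.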

D(2) dopamine receptor (Homo sapiens), sequence (P14416 whole entry, looked up): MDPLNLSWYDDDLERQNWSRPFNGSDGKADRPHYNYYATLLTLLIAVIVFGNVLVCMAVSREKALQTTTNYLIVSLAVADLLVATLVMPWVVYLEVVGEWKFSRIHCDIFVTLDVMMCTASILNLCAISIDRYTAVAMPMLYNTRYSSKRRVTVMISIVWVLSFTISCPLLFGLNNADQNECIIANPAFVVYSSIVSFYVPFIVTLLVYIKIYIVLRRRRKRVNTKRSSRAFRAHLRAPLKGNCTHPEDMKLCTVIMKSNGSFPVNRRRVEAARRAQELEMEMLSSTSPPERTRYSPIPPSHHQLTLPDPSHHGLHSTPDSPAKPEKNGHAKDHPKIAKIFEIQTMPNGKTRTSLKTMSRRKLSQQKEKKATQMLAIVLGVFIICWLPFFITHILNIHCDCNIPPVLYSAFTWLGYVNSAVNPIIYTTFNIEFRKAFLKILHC
5-hydroxytryptamine receptor 2A (Homo sapiens), sequence (P28223 whole entry, looked up): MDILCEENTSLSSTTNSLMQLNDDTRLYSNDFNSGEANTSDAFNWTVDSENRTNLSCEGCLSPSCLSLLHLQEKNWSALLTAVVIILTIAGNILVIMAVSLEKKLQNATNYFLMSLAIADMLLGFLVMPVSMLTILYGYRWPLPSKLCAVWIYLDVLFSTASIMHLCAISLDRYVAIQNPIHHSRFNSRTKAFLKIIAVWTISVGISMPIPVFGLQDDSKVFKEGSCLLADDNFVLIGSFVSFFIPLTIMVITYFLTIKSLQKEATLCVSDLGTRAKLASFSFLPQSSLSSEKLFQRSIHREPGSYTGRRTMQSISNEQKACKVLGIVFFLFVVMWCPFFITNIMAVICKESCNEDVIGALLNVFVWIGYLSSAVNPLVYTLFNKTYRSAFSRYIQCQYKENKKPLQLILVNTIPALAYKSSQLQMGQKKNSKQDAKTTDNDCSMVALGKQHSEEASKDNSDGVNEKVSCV
Gonadotropin-releasing hormone receptor (Homo sapiens), sequence (P30968 whole entry, looked up): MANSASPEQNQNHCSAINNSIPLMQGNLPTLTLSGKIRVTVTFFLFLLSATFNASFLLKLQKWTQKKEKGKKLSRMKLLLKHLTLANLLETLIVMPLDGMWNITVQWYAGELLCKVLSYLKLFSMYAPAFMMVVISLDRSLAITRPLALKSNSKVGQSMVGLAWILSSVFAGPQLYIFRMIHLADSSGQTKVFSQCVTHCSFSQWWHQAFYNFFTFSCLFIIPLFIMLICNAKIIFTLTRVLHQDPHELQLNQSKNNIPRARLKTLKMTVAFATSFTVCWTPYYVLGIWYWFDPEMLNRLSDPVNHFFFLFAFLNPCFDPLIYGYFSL
Muscarinic acetylcholine receptor M1 (Homo sapiens), sequence (P11229 whole entry, looked up): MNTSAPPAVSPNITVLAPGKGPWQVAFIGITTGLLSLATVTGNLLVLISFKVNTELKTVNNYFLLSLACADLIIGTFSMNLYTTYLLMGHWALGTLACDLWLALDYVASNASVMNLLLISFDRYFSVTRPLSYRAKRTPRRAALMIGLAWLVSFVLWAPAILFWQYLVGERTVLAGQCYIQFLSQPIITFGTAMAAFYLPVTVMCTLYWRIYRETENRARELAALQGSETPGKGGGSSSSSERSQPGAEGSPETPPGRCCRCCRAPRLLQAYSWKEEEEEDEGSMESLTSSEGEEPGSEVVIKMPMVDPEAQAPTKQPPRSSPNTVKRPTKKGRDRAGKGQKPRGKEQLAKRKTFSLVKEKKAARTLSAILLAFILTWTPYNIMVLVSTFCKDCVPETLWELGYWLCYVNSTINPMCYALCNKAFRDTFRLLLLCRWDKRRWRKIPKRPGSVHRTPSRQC

For the compound `CS(=O)(=O)c1ccc(Cl)cc1`, the Potency entry in experiment [1], in experiment [2], in experiment [3], in [4], in experiment [5] and in [6] was “inactive” throughout. For the same compound, the Potency result in [7], in experiment [8], in experiment [9], in experiment [10], in experiment [11] and in experiment [12] was “inactive” in each case. Besides, the Potency result in [13], in experiment [14], in experiment [15], in experiment [16], in [17] and in [18] was “inactive” in each case.
For the compound `c1cc(C(c2ccc(OCC3CO3)cc2)C(c2ccc(OCC3CO3)cc2)c2ccc(OCC3CO3)cc2)ccc1OCC1CO1` (stereo not given), the Potency result in [1], in experiment [3], in experiment [4], in experiment [5], in [6] and in experiment [7] was “inactive” in each case. The Potency entry in experiment [8], in experiment [9], in [10], in [11], in [12] and in [15] was “inactive” in each case. For the same compound, the Potency entry in experiment [16], in experiment [17] and in experiment [18] was “inactive” throughout. Moreover, the Potency in experiment [2] is 22.5 µM (active) and 21.7 µM (active).
Take `C[n+]1ccn(CCO)c1`: the Potency entry in experiment [1], in experiment [2], in experiment [3], in experiment [4], in experiment [5] and in experiment [6] was “inactive” each time. Moreover, the Potency entry in experiment [7], in experiment [8], in [9], in experiment [10], in [11] and in experiment [12] was “inactive” throughout. Moreover, the Potency entry in experiment [13], in experiment [15], in experiment [17] and in [18] was “inactive” each time.
As for `CCC(C)c1ccccc1O` (stereo not given), the Potency entry in experiment [1], in experiment [2], in experiment [3], in experiment [4], in experiment [5] and in [6] was “inactive” throughout. For the same compound, the Potency entry in experiment [7], in experiment [8], in experiment [9], in experiment [11], in experiment [12] and in experiment [13] was “inactive” throughout. For the same compound, the Potency entry in [14], in experiment [15], in [16], in [17] and in experiment [18] was “inactive” throughout.
As for `Cn1sccc1=O`, the Potency was 43.3 µM (active) and 13.7 µM (active) in [1]; 13.7 µM (active) and 6.86 µM (active) in experiment [2]; 28.9 µM (active) and inactive in experiment [6]; 18.2 µM (active) in [7]. Besides, the Potency result in experiment [3], in experiment [4], in experiment [5], in [8], in experiment [9] and in [10] was “inactive” in each case. For the same compound, the Potency result in [11], in experiment [12], in experiment [13], in [14], in [15] and in [16] was “inactive” in each case. Further, the Potency entry in [17] and in experiment [18] was “inactive” throughout.
Consider `CC(=O)/C=C/C1C(C)=CCCC1(C)C` (stereo not given), for which the Potency entry in experiment [1], in [2], in experiment [3], in [4], in experiment [5] and in experiment [6] was “inactive” in each case. Further, the Potency entry in experiment [7], in experiment [8], in [10], in experiment [11], in [12] and in experiment [13] was “inactive” throughout. The Potency entry in experiment [14], in [15], in [16], in experiment [17] and in experiment [18] was “inactive” throughout.
As for `CC(=O)OCc1ccccc1`, the Potency result in [1], in experiment [2], in experiment [3], in experiment [4], in experiment [5] and in [6] was “inactive” each time. The Potency result in experiment [7], in experiment [8], in [9], in [10], in [11] and in experiment [12] was “inactive” in each case. In addition, the Potency result in [13], in experiment [14], in [15], in experiment [16], in experiment [17] and in [18] was “inactive” in each case.
